Data reported in PubChem BioAssay AID720582 (The Scripps Research Institute Molecular Screening Center, 2013).
The campaign covered roughly 370,000 compounds. About 2,300 (0.62%) were called active. What follows is part of a selection rich in actives, with near analogues and random picks from the rest. A number with no mark means an inactive call.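 How the source made its calls: active means inhibition above a per-campaign cutoff equal to the mean of compounds falling between control-based bounds plus 3 SD (cut at about 20% in these data); inactive means the rest.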

target: Disintegrin and metalloproteinase domain-containing protein 10 (Homo sapiens) (UniProt O14672); experiment: blockers of ADAM10 peptide cleavage – biochemical, QFRET, HTS, primary screen (AID 720582); details: recombinant ADAM10, EDANS/DABCYL FRET peptide cleavage, 3 h; at 7 µM; stronger effect = higher value;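 further: 0% = DMSO wells while the 100% control is not disclosed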
Sequence (O14672 214-748 limits assumed): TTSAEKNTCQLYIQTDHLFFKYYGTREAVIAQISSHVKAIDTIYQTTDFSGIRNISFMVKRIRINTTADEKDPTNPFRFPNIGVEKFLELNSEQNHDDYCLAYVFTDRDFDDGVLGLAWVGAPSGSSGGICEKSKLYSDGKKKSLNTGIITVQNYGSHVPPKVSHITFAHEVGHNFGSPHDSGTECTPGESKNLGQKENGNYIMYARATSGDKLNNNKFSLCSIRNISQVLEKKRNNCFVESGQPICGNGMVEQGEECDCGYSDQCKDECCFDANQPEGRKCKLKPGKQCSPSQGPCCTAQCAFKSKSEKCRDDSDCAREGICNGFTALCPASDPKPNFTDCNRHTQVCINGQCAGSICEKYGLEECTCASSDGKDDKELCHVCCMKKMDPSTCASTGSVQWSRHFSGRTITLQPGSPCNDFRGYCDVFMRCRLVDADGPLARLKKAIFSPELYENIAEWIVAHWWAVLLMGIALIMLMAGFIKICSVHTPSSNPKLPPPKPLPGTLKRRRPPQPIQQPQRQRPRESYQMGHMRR

| Structure (SMILES) | inhibition |
| --- | --- |
| CCOP(=O)(OCC)C(O)c1ccc(OC)cc1OC (stereo not given) | 1.75% |
| COC(=O)C1=C(c2ccc(F)cc2OCc2ccccc2)C[C@@H]2CC[C@H]1N2C(=O)NCc1ccc(Cl)cc1 | 17.6% |
| O=C(NCC(c1cccnc1)N1CCN(c2ccccc2)CC1)Oc1ccccc1 (stereo not given) | 0.63% |
| CO[C@H]([C@H](C)/C=C/N(C)C=O)[C@@H](C)C(=O)CC[C@H](C)[C@H](O)[C@H](C)[C@H]1OC(=O)/C=C/C(C)=C/[C@H](O)[C@H](OC)C[C@@H]2C=CC[C@@H](C[C@H](OC)[C@@]3(CO3)[C@@H](OC)C[C@@H](OC)[C@@H]1C)O2 | 3.02% |
| COc1ccc(-n2nnnc2C(c2cccc3ccccc23)N2CCC(n3c(=O)[nH]c4ccccc43)CC2)cc1 (stereo not given) | 22.7% (active) |
| COC(=O)C1=C(c2cccc(OCc3ccccc3)c2)C[C@@H]2CC[C@H]1N2C(=O)NCc1ccc(Br)cc1 | 19.1% |
| Cc1ccc(-c2nc3ccccc3c(=O)n2-c2ccc(Br)cn2)cc1 | 8.84% |
| Cc1ccccc1CCC[C@@H](CC1CCCCC1)CN(C)C(=O)Oc1ccccc1 | 1.44% |
| COP(=O)(Sc1ccccc1)C(Cc1ccccc1)NC(=O)OCc1ccccc1 (stereo not given) | 2.57% |
| COC(=O)C1=C(c2ccc(-c3ccccc3)c(F)c2)C[C@@H]2CC[C@H]1N2C(=O)NCc1ccc(F)cc1 | 28.2% (active) |
| O=C1C2(Cl)C3(Cl)C4(Cl)C(Cl)(Cl)C5(Cl)C3(Cl)C1(Cl)C5(Cl)C24Cl (stereo not given) | 31.6% (active) |
| CN1CCC(N(C)Cc2cccnc2)CC1 | -14.6% |
| O=c1[nH]c2ccccc2n1C1CCN(C(c2ccccc2)c2nnnn2Cc2ccccc2)CC1 (stereo not given) | -9.55% |
| O=c1[nH]c2ccccc2n1C1CCN(C(c2ccnc3ccccc23)c2nnnn2Cc2ccccc2)CC1 (stereo not given) | -0.89% |
| O=C(Cn1c(=O)n(CC2CS2)c2ccccc21)N1CCCCC1 (stereo not given) | -0.6% |
